Measurements published in PubChem BioAssay (NCI).
The panel holds about 83,000 compounds, 20% with a hit somewhere; the sample as a whole holds those more often.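 Negative percent growth values reflect cell death: -40 means 40% of the cells present at the start died, and -100 means all died.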 A number with no mark means an inactive call. The source made the active and inactive calls. The calls were made as follows: active = growth percent below 10; inactive = the rest.

Key:
Test in all cases: NCI-60 one-dose screen, 48 h (100 = growth as untreated, 0 = no growth, -100 = all killed)
Conditions in all cases: 10 µM unless noted
NCI-H23 lung = tested on: NCI-H23 lung
NCI-H226 lung = tested on: NCI-H226 lung
NCI-H322M lung = tested on: NCI-H322M lung
HOP-62 NSCLC = tested on: HOP-62 NSCLC
NCI-H460 lung = tested on: NCI-H460 lung
HOP-92 NSCLC = tested on: HOP-92 NSCLC
NCI-H522 lung = tested on: NCI-H522 lung
A549/ATCC NSCLC = tested on: A549/ATCC NSCLC
786-0 renal = tested on: 786-0 renal
COLO 205 colon = tested on: COLO 205 colon
DU-145 prostate = tested on: DU-145 prostate
K-562 leukemia = tested on: K-562 leukemia
MALME-3M melanoma = tested on: MALME-3M melanoma
MDA-MB-231 breast = tested on: MDA-MB-231 breast
RXF 393 renal = tested on: RXF 393 renal
SF-268 CNS = tested on: SF-268 CNS
SF-295 CNS = tested on: SF-295 CNS
SF-539 CNS = tested on: SF-539 CNS
UACC-257 melanoma = tested on: UACC-257 melanoma
M14 melanoma = tested on: M14 melanoma

SMILES	growth (NCI-H23 lung)	growth (NCI-H226 lung) [%]	growth (NCI-H322M lung)	growth (HOP-62 NSCLC) [%]	growth (NCI-H460 lung)	growth (HOP-92 NSCLC) [%]	growth (NCI-H522 lung)	growth (A549/ATCC NSCLC)	growth (786-0 renal)	growth (COLO 205 colon)	growth (DU-145 prostate)	growth (K-562 leukemia)	growth (MALME-3M melanoma)	growth (MDA-MB-231 breast)	growth (RXF 393 renal)	growth (SF-268 CNS) [%]	growth (SF-295 CNS) [%]	growth (SF-539 CNS)	growth (UACC-257 melanoma) [%]	growth (M14 melanoma)
O=C(O)c1[nH]c(=O)[nH]c(=O)c1[N+](=O)[O-]	109%	108	119%	104	115%	88	138%	106%	106%	112%	134%	89.7%	124%	110%	113%	117	104	103%	97.7	110%
C#CCn1cnc2c(Nc3cccc(NC(=O)C=C)c3)ncnc21	89.7%	66.3	103%	75.2	80.3%	68.5	79.4%	63.9%	61.7%	84.4%	86.4%	72.7%	78.9%	80%	85.2%	63.4	80.5	66.8%	75.6	76.6%
CCO/C=N/C1=C(C#N)C(c2ccc(OC)cc2)c2sc3c(F)cccc3c2O1 (stereo not given)	48.9%	63	51.5%	49.5	12.7%	62.6	0.128% (active)	43.3%	33.3%	39.2%	35.8%	15.1%	60%	34.6%	3.81% (active)	44.2	16.6	-23.7% (active)	71.6	22.6%
CC1(C)CC[C@]2(c3nnc(-c4ccncc4)o3)CC[C@H]3C(=CC[C@H]4[C@@]3(C)CC[C@H]3C(C)(C)C(=O)CC[C@]43C)[C@@H]2C1	71.7%	60.6	94.4%	85.7	40.4%	76	64.2%	73.9%	66.3%	67.9%	86.3%	40.8%	86.9%	72.8%	79%	81.4	89.7	76.3%	70.6	84%
O=C(O)CCCN1C(=O)/C(=C/C(Cl)=C/c2ccccc2)SC1=S	31.3%	41.9	77.2%	88	57.4%	14.2	12.2%	65%	-11.5% (active)	11.6%	18.9%	14.7%	-2.99% (active)	38.1%	-16.5% (active)	56.1	49.5	10%	40.8	9.62% (active)
CCN(c1ccc(Cl)cc1)c1nc(-c2ccc([N+](=O)[O-])cc2)cs1	92%	91.9	86.7%	99.6	99.6%	83.6	82.8%	97.6%	89%	113%	103%	88.9%	80.5%	90.6%	113%	110	100	99.6%	104	99.7%
O=c1oc2c(cnc3ccccc32)cc1-c1ccsc1	99.8%	97.8	110%	92.3	99.9%	82.4	97.4%	105%	97.1%	112%	104%	92.8%	101%	101%	105%	94.6	103	93.4%	101	101%
COc1cc(-c2nc3cc(Cl)c(Cl)cc3[nH]2)ccc1OCC(=O)N=Nc1c(O)[nH]c2ccc([N+](=O)[O-])cc12	84.3%	92.9	112%	88.7	102%	84.2	89.6%	114%	92.1%	78.5%	105%	46.1%	77.4%	71.9%	101%	81.4	101	81.7%	106	80.8%
COc1cc2oc(-c3cccc(NC(=O)c4cccc(Br)c4)c3)cc(=O)c2c(OC)c1OC	57.2%	73.7	76.4%	55.5	34.7%	47.5	38.6%	49.3%	59%	57.8%	54.4%	25.8%	53%	63.5%	54.9%	59.7	40.9	69%	83.8	59%
N=C(N)c1ccc(-c2ccc(-c3ccc(Cl)cc3)s2)nc1	62.8%	84.5	-30.3% (active)	36	-90.2% (active)	65.1	-52.5% (active)	-30.8% (active)	71.3%	-71.8% (active)	-94.8% (active)	-45.1% (active)	87.3%	-47% (active)	60.1%	57.6	27.1	-55.2% (active)	82.3	17.9%
O=C(Nn1c2c(sc1=NCc1ccccc1)C(=O)c1ccccc1C2=O)c1cc2ccc1CCc1ccc(cc1)CC2	32%	66.3	106%	77.5	74.9%	127	52.9%	80%	82.7%	106%	88.8%	48.8%	5.52% (active)	40.4%	60.3%	58.6	94.8	87.5%	52.6	19.3%
COc1cc2c(c(OC)c1OC)-c1ccc(OC)c(=O)cc1[C@@H](NC(=O)CCl)CC2	5.73% (active)	12.5	52.1%	40.4	-5.39% (active)	10	-27.4% (active)	13%	14.6%	-71.9% (active)	-18% (active)	22.1%	91.8%	4.86% (active)	-12.6% (active)	23.2	25.1	4.53% (active)	60.1	-47.2% (active)
COc1ccc(-c2csc(NC(=O)CSc3nc(-c4ccccc4)cc(=O)[nH]3)n2)cc1	51%	78.7	90.1%	50.7	78.7%	90.2	58%	64.6%	67.4%	56.6%	76.1%	42.9%	60.2%	83.5%	86.5%	77.9	53.3	78.3%	77.1	59.1%
CCCCC(=O)Nc1ncc(Cc2ccc(Cl)cc2)s1	90.3%	82	86.8%	68.8	60.7%	69.7	50.1%	53.1%	80.7%	76.5%	89%	37.5%	81.3%	62.3%	56.4%	79.6	74.6	73.5%	80.7	61.1%
Nc1ncnc2c1N=C(c1ccc(Cl)cc1)CC(c1ccc3c(c1)OCO3)N2 (stereo not given)	100%	90.8	112%	88.1	103%	59.8	89.7%	98.4%	91.6%	98.6%	109%	71.3%	116%	88.6%	80.9%	91.1	128	88.3%	110	118%
